# Bioassay records: PubChem BioAssay, National Center for Advancing Translational Sciences (NCATS)
# PTAP TSG101 blk – blocks PTAP/TSG101 interaction to inhibit HIV-1 budding. 340,000 tested, under 10 active. Q99816. Potency, µM (highest dose often 115 µM), for inactives: top-dose activity change, negative = inhibition, most hits filed as inhibitors. Fluorescence polarization, FITC-PTAP peptide / Tsg101 binding; active = well fitted inhibition curve with a large enough effect in the main read-out, with a control signal flat, not every such curve was filed as active; inconclusive = small, poorly fitted or top-dose-only effect, or effect the other way, or a change in a side signal; inactive = no such curve, though single readings can be large or run the other way; note: potency is the fitted concentration of half-maximal effect; % of control where 0% means no effect
#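 Compounds were pin-transferred onto Tsg101 binding domain (10 uM final) in HEPES pH 7.5 buffer, then FITC-PTAP peptide was added at 50 nM final. After 20 min at RT, polarization reported peptide displacement across a qHTS concentration series.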
# uPA generation – cell surface uPA generation inhibition; Potency, µM (top dose mostly 38.3 µM), inactives show top-dose activity change, negative = inhibition, most hits filed as inhibitors; AID 540303; cell surface uPA generation assay, qHTS; 330,000 tested, 0.31% active; active = well fitted inhibition curve with a large enough effect; inconclusive = small, poorly fitted or top-dose-only effect; inactive = no such curve, though single readings can be large or run the other way; tested in mouse RAW 264.7 cells; note: potency is the fitted concentration of half-maximal effect; % is set by controls: 0 for no effect and ±100 for the full control effect; nearly all actives have a fitted effect of over 55% in size
# VDR inhibitor – vitamin D3 receptor (human) inhibition; 400,000 tested, 0.93% active; VDR-SRC2-3 peptide fluorescence polarization, 2 h; Potency, µM, for inactives: max response, negative = inhibition, hits mostly inhibitors; P11473; note: potency is the fitted concentration of half-maximal effect; % is set by controls: 0 for no effect and ±100 for the full control effect
#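 After 23 nl compound addition and a short centrifugation, plates sat for 2 hours at ambient temperature; polarization of fluorescence then indicated loss of VDR binding to peptide SRC2-3.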
# PLK1 PBD inh – blocks phosphopeptide binding to human PLK1 polo-box domain; AID 720504; 360,000 tested, 2.8% active; Plk1 PBD binding of FITC phosphopeptide, fluorescence polarization; Potency, µM, for inactives: max response, negative = inhibition, actives largely listed as inhibitors; note: potency is the fitted concentration of half-maximal effect; series mostly up to about 57 µM; % is set by controls: 0 for no effect and ±100 for the full control effect; nearly all actives have a fitted effect of over 65% in size
# TSHR antag – human thyrotropin receptor antagonism; P16473; TSHR-expressing cells, TSH-stimulated cAMP HTRF, 2 h; hits give low values; activity change, negative = inhibition, % at 11.5 µM; 330,000 tested, 0.2% active;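 active = activity change below a set negative limit, meaning inhibition stronger than a set level, cut at about -70% in these data; inconclusive = activity change between two set negative limits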; note: % is set by controls: 0 for no effect and ±100 for the full control effect
# Target sequence (P16473 whole entry, looked up): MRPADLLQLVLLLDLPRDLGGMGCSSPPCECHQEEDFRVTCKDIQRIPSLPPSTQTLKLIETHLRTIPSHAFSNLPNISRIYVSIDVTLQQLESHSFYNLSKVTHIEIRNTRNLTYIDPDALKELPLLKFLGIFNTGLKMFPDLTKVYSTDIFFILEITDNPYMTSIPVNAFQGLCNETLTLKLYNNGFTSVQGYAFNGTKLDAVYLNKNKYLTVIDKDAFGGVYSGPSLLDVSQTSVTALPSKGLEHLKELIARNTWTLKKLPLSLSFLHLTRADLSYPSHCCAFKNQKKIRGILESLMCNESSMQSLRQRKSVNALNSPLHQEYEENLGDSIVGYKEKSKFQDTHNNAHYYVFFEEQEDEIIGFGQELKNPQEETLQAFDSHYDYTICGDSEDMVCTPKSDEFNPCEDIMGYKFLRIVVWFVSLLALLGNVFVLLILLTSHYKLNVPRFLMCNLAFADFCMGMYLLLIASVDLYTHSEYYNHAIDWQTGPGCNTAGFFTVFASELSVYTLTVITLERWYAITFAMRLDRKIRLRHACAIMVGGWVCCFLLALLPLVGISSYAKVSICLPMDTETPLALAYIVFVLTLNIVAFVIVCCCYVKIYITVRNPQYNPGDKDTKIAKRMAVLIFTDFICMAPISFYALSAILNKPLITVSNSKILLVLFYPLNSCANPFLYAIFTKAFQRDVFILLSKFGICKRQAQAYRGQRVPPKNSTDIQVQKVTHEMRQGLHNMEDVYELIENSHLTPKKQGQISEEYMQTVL
#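 Antagonism was scored as loss of TSH-driven cAMP in TSHR cells, stimulated with 4nM TSH (EC80) for 2 hours at 37 deg C and detected by homogeneous HTRF competition immunoassay.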
# Starred values were filed as active, the others as inactive; u = inconclusive; x = no result shown. Most compounds without a hit are left out; they make up all but 3.1% or so of the library. Unless noted, calls come from the whole dose curve; as a rule, active = well fitted curve in the direction sought with a large enough effect; inconclusive = small, poorly fitted or top-dose-only effect, or another doubt; inactive = no such curve, though single readings can be large; an effect the other way counts as inactive or inconclusive.
SMILES,PTAP TSG101 blk,uPA generation,VDR inhibitor,PLK1 PBD inh,TSHR antag
Cc1ccc(Cl)c2c1N[C@@H](c1ccc(C(=O)O)cc1)[C@H]1CC=C[C@@H]21,x,x,-30.0%,x,x
Cc1ccc(S(=O)(=O)N2[C@@H](c3ccccc3F)C(C(=O)O)=CC[C@H]2c2ccc(C(C)C)cc2)cc1,-3.9%,1.4%,-19.6%,u,-2.6
CC(=O)c1ccc(OC(=O)c2c(-c3ccccc3Cl)noc2C)cc1,x,x,-13.6%,x,x
COC(=O)c1c(-c2ccc(S(C)(=O)=O)cc2)sc2ccc(OC)cc12,-0.4%,-10.3%,-11.6%,21.2µM*,-6.8
CC(NC(=O)COc1ccc([N+](=O)[O-])cc1)c1ccccc1 (centres undefined),-7.9%,-7.4%,-14.4%,11.9µM*,-7.6
O=C(O)c1ccc(N/N=C/c2ccc(-c3ccc(Cl)cc3Cl)o2)cc1,1.1%,u,-1.2%,23.8µM*,-23.1
O=C1CC(=O)N(Cc2ccco2)C(=S)N1,1.8%,-0.9%,u,21.2µM*,24.9
CCOC(=O)c1noc2nc(C)n(CC(=O)Nc3ccc(Br)cc3C)c(=O)c12,x,x,10.5%,x,x
O=C(NC(=S)Nc1cccc2c(O)cccc12)c1ccco1,-4.8%,6.0%,-22.6%,23.8µM*,11.2
Cc1cc(N2CC(C)OC(C)C2)nc2ccccc12 (centres undefined),-4.2%,1.2%,u,26.7µM*,9.9
O=C(NCC(=O)N1CCN(C(=O)c2ccco2)CC1)c1ccc(Br)cc1,-13.7%,5.1%,-24.6%,21.2µM*,-0.1
CN(CC(=O)Nc1cccc(F)c1)C(=O)CNS(=O)(=O)c1ccc(N(C)C)c([N+](=O)[O-])c1,-0.4%,1.6%,u,15µM*,17.9
CCNC(=S)Nc1ccc2c(c1)c(=O)n(C)n2Cc1cccc(C(F)(F)F)c1,x,x,x,26.7µM*,x
COc1ccccc1-c1ccc(/C=C2/C=C(C)OC2=O)o1,2.8%,-4.7%,u,u,0.4
COc1ccc(C(=O)N2CCC[C@@]3(CCN(c4ccncc4)C3)C2)cc1,x,x,14.3%,x,x
CC(=O)N1N=C(N)SC1c1ccc(Cl)c(Cl)c1 (centres undefined),x,x,x,-5.8%,x
COc1ccccc1-c1noc(CSc2nc3ccc(C)cc3[nH]2)n1,x,x,-22.3%,x,x
O=C(CN(C1CCCCC1)S(=O)(=O)c1ccc(F)cc1)NCC1CCCO1 (centres undefined),-0.3%,-3.6%,u,29.9µM*,x
COc1ccc(Cl)cc1C(=O)NNC(=O)CCNC(=O)c1ccccc1,x,x,x,8.5%,x
CC(=O)N(C1CC(C)C(C#N)(C#N)C1(C#N)C#N)N(C)C (centres undefined),-6.6%,-20.6%,35.5µM*,2.38µM*,1.1
COc1cc(F)ccc1S(=O)(=O)n1c(C)nc2ccccc21,3.1%,34.0%,-5.9%,-13.3%,-14.4
O=C(c1cccc(F)c1)N1CCC[C@@]2(CCN(c3ccccc3)C2)C1,x,x,44.7µM*,x,x
COc1cc(CC(=O)NC(c2ccccc2)c2ccccc2)cc(OC)c1OC,-0.9%,x,u,21.2µM*,-24.2
NC(=O)C1CCN(c2nc(-c3cccc4sc5ccccc5c34)cs2)CC1,x,x,x,x,-17.0
CCN(CC)CCOc1nc(C)nc2c1oc1ccccc12,-11.2%,6.1%,-3.0%,26.7µM*,-4.9
SMILES,PTAP TSG101 blk,uPA generation,VDR inhibitor,PLK1 PBD inh,TSHR antag
Cc1ccc(C(=O)Oc2csc(=S)n2C(=O)c2ccc(C)cc2)cc1,-2.6%,2.8%,-30.4%,2.99µM*,-6.0
CC[C@H](C)[C@@H](NC(=O)O[C@@H]1Cc2cc(OC)ccc2O[C@H]1c1cccc(OC)c1)C(=O)OC,x,x,4.7%,x,x
Cc1cc(C)c(S(=O)(=O)Nc2nnc(CC(C)C)s2)c(C)c1,-9.4%,-0.2%,-6.2%,-6.9%,-8.4
Cc1ccc(Nc2nc(N)c3ccccc3n2)cc1Cl,-0.7%,7.94µM*,30.8%,3.4%,9.2
COc1cc(/C=C/C(=O)NCCN2CCOCC2)cc(OC)c1OC,-1.6%,-7.5%,-8.0%,0.4%,4.3
COc1ccc(Cn2c(SCc3ccc(C(=O)NC4CCCC4)cc3)nc3cccnc32)cc1,x,x,6.5%,x,x
O=C1C(=Cc2ccc(Br)o2)C(=O)c2ccccc21,-3.0%,3.6%,1.2%,2.67µM*,-3.2
COc1ccccc1NC(=O)/C=C\C(=O)O,-0.3%,1.9%,-9.7%,u,23.4
COCCCNC(=O)/C(C#N)=C/c1ccc(OCC(=O)O)c(OC)c1,-1.7%,-2.0%,-5.3%,21.2µM*,2.2
CCCCS(=O)(=O)/C=C\C1C2C=CC(C2)C1S(=O)(=O)CCCC (centres undefined),-6.9%,-0.1%,-4.6%,-8.2%,-2.2
O=C(COc1ccc(Cl)cc1)NCc1ccc(F)cc1,-4.6%,0.1%,-22.9%,26.7µM*,6.4
